Here are results for 15 compounds from PubChem BioAssay (NCI).

Compounds without any hit were thinned out: in the full panel of roughly 83,000, 20% have a hit.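 Interpretation: 100, growth as untreated; towards 0, rising growth inhibition; 0, no net growth; 0 to -100, cell death. Compounds scoring below 10 were considered active.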 A number with no mark means an inactive call. Activity calls are given as the source filed them.

Test in all cases: NCI-60 one-dose screen, 48 h (100 = growth as untreated, 0 = no growth, -100 = all killed)
Common to all, as to details: 10 µM unless noted

The test system of test [1] is HCT-15 colon.
Test [2] concerns HT29 colon.
For test [3], the system named is SNB-75 CNS.
In test [4] the test system is SNB-19 CNS.
Test [5] has as its system U251 CNS.
Test [6] deals with PC-3 prostate.
For test [7], the system named is SK-MEL-5 melanoma.
The test system of test [8] is UACC-62 melanoma.
The test system of test [9] is LOX IMVI melanoma.
For test [10], the system named is SK-MEL-28 melanoma.
For test [11], the system named is SK-MEL-2 melanoma.
The test system of test [12] is EKVX NSCLC.
The subject of test [13] is SN12C renal.
Test [14] concerns UO-31 renal.
For test [15], the system named is TK-10 renal.
Test [16] relates to ACHN renal.
For test [17], the system named is CAKI-1 renal.
Test [18] concerns CCRF-CEM leukemia.
Test [19] relates to MOLT-4 leukemia.
Test [20] has as its system A498 renal.

`Cc1ccc2c(n1)C(=O)C(Cl)=C(Nc1cc(C(F)(F)F)cc(C(F)(F)F)c1)C2=O`: the growth in test [1] is 6.82% (active); in test [2] it was 102%; in test [3], 98.3%; in [4] it was 90.6%; in test [5] it was 85.2%; in [6], 80.5%. Besides, the growth in test [7] was 77%; in test [8], 79.9%; in test [9] it was 66.2%; in test [10], 88.7%; in test [11] it was 74.5%; in test [12] it was 78%. In addition, the growth was 92.1% in test [13]; 9.71% (active) in test [14]; 106% in test [15]; -64.9% (active) in test [16]; 81.4% in test [17]; 4.75% (active) in [18]. Also, the growth in [19] is 9.31% (active).
With `Cc1ccsc1[C@H]1c2[nH]c3ccccc3c2C[C@H]2C(=O)N(CCCCCCC(=O)NO)CC(=O)N12`, the growth in [1] is 99.1%; in test [2], 87.3%; in test [3] it was 51.8%; in test [4], 81.1%; in [5], 83.8%; in [6], 78.6%. Moreover, the growth in [7] was 83.4%; in test [8], 57.9%; in test [9] it was -71.9% (active); in test [10], 73.7%; in test [11], 92%; in [12], 87.3%. Further, the growth was 86.5% in [13]; 75.6% in test [14]; 84% in test [15]; 93.5% in test [16]; 90.6% in [17]; 26.5% in test [18]. Moreover, in test [19], the growth was 40%.
On to `CS(=O)(=O)c1ccc(/C(=N/N=C(N)N)c2ccc(Cl)cc2)cc1`, for which the growth in [1] was 81.6%; in [2] it was 92.9%; in test [3], 72.8%; in [4], 90.3%; in test [5], 92.8%; in test [6] it was 76.5%. Further, the growth is 92.2% in [7]; 80.8% in test [8]; 79.7% in test [9]; 95.1% in test [10]; 93.7% in [11]; 91% in test [12]. For the same compound, the growth in test [13] was 95.7%; in test [14] it was 84.4%; in test [15], 76.1%; in test [16], 99.1%; in test [17] it was 59.5%; in test [18], 94.3%. The growth in test [19] is 99.1%.
Take `CCOC(=O)c1cccc(NC2=C(Cl)C(=O)c3nc(C)ccc3C2=O)c1`: the growth in [1] is 72.2%; in test [2], 116%; in [3] it was 108%; in [4], 90.8%; in test [5], 103%; in [6] it was 82%. Also, the growth was 98.2% in test [7]; 95.8% in test [8]; 65.1% in [9]; 103% in test [10]; 105% in test [11]; 92.1% in test [12]. Besides, the growth is 95.5% in test [13]; 93.1% in test [14]; 119% in test [15]; 96.1% in [16]; 108% in test [17]; 88.8% in [20]. The growth in test [18] is 15%; in test [19] it was 48.5%.
Regarding `CNC(=O)c1cc(Oc2ccc3c(c2)sc2nc(-c4ccc(N(C)C)cc4)cn23)ccn1`, the growth in [1] was 8.11% (active); in test [2], -16.1% (active); in [3], 17.8%; in test [4] it was 25%; in [5], 13.5%; in test [6] it was 32.4%. The growth in test [7] was 11.9%; in [8], 41.4%; in test [9], 0.0095% (active); in test [10] it was 56.8%; in test [11], 59.7%; in test [12], 53.8%. The growth in [13] is 43%; in test [14] it was 33%; in test [15], 77.2%; in test [16] it was 21.7%; in test [17] it was 32.3%; in [18] it was 9.49% (active). In addition, in test [19], the growth is 15.1%.
Take `O=C(/C=C/c1ccccc1Cl)Nc1ncc(Cc2cc(Cl)ccc2Cl)s1`: the growth in test [1] was 21.7%; in [2], -18% (active); in test [3], 1.14% (active); in [4], 21%; in test [5], 16.6%; in test [6], 39.8%. The growth was 25.7% in test [7]; 23.2% in [8]; 35% in test [9]; 55.4% in test [10]; 30.4% in test [11]; 37.6% in [12]. Also, the growth in test [13] was 34.1%; in test [14], 48.2%; in test [15] it was 61.2%; in test [16] it was 31.3%; in test [17], 36.6%; in [20], -16.6% (active). In addition, the growth is 14% in test [18] and 24% in test [19].
Consider `Cn1cc(C2=C(c3coc4cc(Br)ccc34)C(=O)NC2=O)c2ccccc21`, for which the growth in [1] is 37.3%; in test [2], 51.7%; in [3] it was 10.5%; in test [4], 90.7%; in test [5], 83.7%; in test [6] it was 69.3%. Further, the growth is 89.6% in [7]; 60.1% in test [8]; 69.2% in [9]; 88.6% in test [10]; 96.5% in [11]; 67% in test [12]. In addition, the growth in test [13] was 95.7%; in test [14], 52.5%; in test [15], 101%; in [16], 88.2%; in test [17] it was 50.5%; in [18], 62.5%. Besides, the growth in [19] is 52.9%.
For `COc1cc(C(C)=C(c2ccc(OCCN(C)C)cc2)c2ccc(OCCN(C)C)cc2)ccc1F`, the growth is 101% in test [1]; 108% in test [2]; 100% in test [3]; 98.2% in test [4]; 106% in test [5]; 110% in [6]. The growth was 96.6% in test [7]; 97.8% in test [8]; 95.3% in [9]; 109% in [10]; 109% in [11]; 96.1% in test [12]. Also, the growth in [13] was 101%; in test [14] it was 95.5%; in [15], 97.8%; in test [16] it was 105%; in test [17], 101%; in test [20] it was 108%. Further, the growth is 111% in test [18] and 108% in test [19].
On to `CCOP(=O)(OCC)OC[C@]12CCC(C)(C)C[C@H]1C1=CC[C@@H]3[C@@]4(C)CC[C@H](OP(=O)(OCC)OCC)C(C)(C)[C@@H]4CC[C@@]3(C)[C@]1(C)CC2`, for which the growth in test [1] is 34.6%; in test [2], 41.4%; in [3], 58.9%; in [4], 71.2%; in test [5], 49.1%; in [6] it was 19.3%. For the same compound, the growth was 31.3% in test [7]; 53.9% in test [8]; 37.2% in test [9]; 78.9% in [10]; 88.2% in test [11]; 55% in test [12]. For the same compound, the growth in test [13] is 55.3%; in test [14] it was 34.2%; in test [16] it was 67.2%; in test [17], 45.9%; in [20], 79.8%; in [18] it was 49.2%. In test [19], the growth is 32.7%.
Regarding `NC1=NC2(CCCC2)N(c2ccc(S(=O)(=O)Nc3nccs3)cc2)C(N)=N1`, the growth is 100% in test [1]; 109% in [2]; 112% in test [3]; 100% in [4]; 104% in test [5]; 102% in test [6]. In addition, the growth was 100% in test [7]; 98.9% in [8]; 99% in [9]; 105% in test [10]; 116% in [11]; 98.7% in [12]. The growth in test [13] is 102%; in [14], 83.6%; in test [15], 104%; in test [16] it was 103%; in test [17] it was 93.6%; in test [18], 95.9%. Further, the growth in test [19] was 102%.
`O=C(CSc1nc2ccccc2c(=O)n1-c1ccccc1)N/N=C/c1ccc(Oc2ccc(Br)cc2)cc1`: the growth in test [1] was 63.7%; in test [2], 38.2%; in test [3], 57.8%; in [4], 39.9%; in [5] it was 21.5%; in test [6] it was 71.8%. The growth in test [7] is 59.1%; in [8], 68.8%; in [9], 21%; in test [10], 70.9%; in [11] it was 93%; in [12], 60.7%. Also, the growth was 40.7% in test [13]; 91.5% in test [14]; 101% in test [15]; 91.4% in [16]; 70.8% in [17]; 82.3% in [20]. Also, the growth in test [18] was 56.9%; in test [19], 55.5%.
With `O=C(CSc1nnc(-c2ccc(Cl)cc2)n1-c1ccccc1)Nc1cccc(F)c1`, the growth was 67.8% in test [1]; 48.1% in [2]; -14.1% (active) in test [3]; 48.3% in [4]; 14.1% in [5]; 62.1% in [6]. For the same compound, the growth in test [7] is 87.9%; in test [8], 93.5%; in test [9], 0.1% (active); in test [10] it was 78%; in [11], 88.4%; in [12], 42.2%. Also, the growth was 13.7% in test [13]; -15.2% (active) in [14]; -14.7% (active) in [15]; -31.8% (active) in test [16]; 14.1% in test [17]; 57.9% in test [20]. Further, the growth in test [18] was 91.3%; in test [19], 85.8%.
For the compound `Cc1ccccc1Nc1nc(SC(C)C)nc(-c2ccccc2)c1C#N`, the growth is 58.2% in test [1]; 53.2% in [2]; 101% in test [3]; 19.9% in [4]; 33.8% in [5]; 80.8% in [6]. In addition, the growth in test [7] was 85.2%; in test [8], 92.3%; in test [9] it was 10.5%; in test [10], 87.3%; in test [11], 130%; in test [12] it was 73.2%. The growth in test [13] is 12.1%; in test [14], -40.2% (active); in [15], 61.1%; in [16], 13.4%; in test [17], 38.4%; in [18], 80.9%. Besides, the growth in [19] was 90.2%.
With `NC1[C@H]2CN(c3cnc(C(=O)Nc4cc(F)cc5cccnc45)cn3)C[C@@H]12` (stereo not given in full), the growth in [1] was 32.2%; in test [2] it was 26.9%; in [3], 56.7%; in test [4], 75.2%; in test [5], 60.7%; in [6], 65.7%. In addition, the growth was 89% in test [7]; 92.1% in [8]; 71.5% in [9]; 86.1% in test [10]; 92.5% in test [11]; 82.1% in test [12]. Also, the growth in test [13] was 69.8%; in test [14], 44.6%; in test [16], 32.5%; in [17] it was 49.9%; in test [20] it was 75.4%; in [18], 30%. Also, the growth in [19] is 18.1%.
On to `CN1CCN(Cc2ccc(NC(=O)c3cncc(C#Cc4cnc5ccc(OCC6COC6)nn45)c3)cc2C(F)(F)F)CC1`, for which the growth in test [1] is -32.9% (active); in [2], -50.9% (active); in test [3], -97.9% (active); in [4] it was -44.9% (active); in [5], -66.8% (active); in test [6] it was -27.7% (active). Besides, the growth was -97% (active) in test [7]; -49.8% (active) in test [8]; -94% (active) in [9]; -85% (active) in [10]; -78.4% (active) in [11]; -71.6% (active) in test [12]. In addition, the growth in [13] was -30.6% (active); in test [14], -92.3% (active); in test [15], -82.2% (active); in test [16] it was -96.5% (active); in [17] it was -92.8% (active); in [18], -8.07% (active). Moreover, in test [19], the growth was 1.49% (active).
